Test results from PubChem BioAssay.
Active and inactive are the calls of the source.

How the values were obtained:
[1] = binders of probe aFSTL3 on microarray, primary screen, stem cell growth factor project, biochemical, small-molecule microarray, fluorescence 635/667 (AID 1064); settings: higher = more signal;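 also: measures binding of the biotinylated anti-FSTL3 antibody to printed compounds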
[2] = binders from COS7 lysate, DM2A8 probe, primary screen, torsin A project, cell lysate, small-molecule microarray, fluorescence 635/667 (AID 1065); settings: higher = more signal, COS7 lysate expressing mutant human TOR1A
[3] = binders of probe aFGF2 on microarray, primary screen, stem cell growth factor project, biochemical, small-molecule microarray, fluorescence 635/667 (AID 1067); settings: higher = more signal;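 also: measures binding of biotinylated aFGF2 protein to printed compounds on slides; z-score merges feature fluorescence and signal-to-noise across triplicate slides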
[4] = binders of probe aFGF10 on microarray, primary screen, stem cell growth factor project, biochemical, small-molecule microarray, fluorescence 635/667 (AID 1071); settings: higher = more signal;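 also: score merges 667 nm spot intensity and signal to noise from triplicate slides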
[5] = target: Neurogenic locus notch homolog protein 2 (Homo sapiens) (UniProt Q04721); experiment: Notch2 binders on small-molecule microarrays, primary screen, biochemical, small-molecule microarray, 635 nm fluorescence, stem cell growth factors (AID 1073); settings: Notch2 binding, higher = more signal
Chain of Neurogenic locus notch homolog protein 2 (Homo sapiens) (Q04721 whole entry, looked up, canonical isoform): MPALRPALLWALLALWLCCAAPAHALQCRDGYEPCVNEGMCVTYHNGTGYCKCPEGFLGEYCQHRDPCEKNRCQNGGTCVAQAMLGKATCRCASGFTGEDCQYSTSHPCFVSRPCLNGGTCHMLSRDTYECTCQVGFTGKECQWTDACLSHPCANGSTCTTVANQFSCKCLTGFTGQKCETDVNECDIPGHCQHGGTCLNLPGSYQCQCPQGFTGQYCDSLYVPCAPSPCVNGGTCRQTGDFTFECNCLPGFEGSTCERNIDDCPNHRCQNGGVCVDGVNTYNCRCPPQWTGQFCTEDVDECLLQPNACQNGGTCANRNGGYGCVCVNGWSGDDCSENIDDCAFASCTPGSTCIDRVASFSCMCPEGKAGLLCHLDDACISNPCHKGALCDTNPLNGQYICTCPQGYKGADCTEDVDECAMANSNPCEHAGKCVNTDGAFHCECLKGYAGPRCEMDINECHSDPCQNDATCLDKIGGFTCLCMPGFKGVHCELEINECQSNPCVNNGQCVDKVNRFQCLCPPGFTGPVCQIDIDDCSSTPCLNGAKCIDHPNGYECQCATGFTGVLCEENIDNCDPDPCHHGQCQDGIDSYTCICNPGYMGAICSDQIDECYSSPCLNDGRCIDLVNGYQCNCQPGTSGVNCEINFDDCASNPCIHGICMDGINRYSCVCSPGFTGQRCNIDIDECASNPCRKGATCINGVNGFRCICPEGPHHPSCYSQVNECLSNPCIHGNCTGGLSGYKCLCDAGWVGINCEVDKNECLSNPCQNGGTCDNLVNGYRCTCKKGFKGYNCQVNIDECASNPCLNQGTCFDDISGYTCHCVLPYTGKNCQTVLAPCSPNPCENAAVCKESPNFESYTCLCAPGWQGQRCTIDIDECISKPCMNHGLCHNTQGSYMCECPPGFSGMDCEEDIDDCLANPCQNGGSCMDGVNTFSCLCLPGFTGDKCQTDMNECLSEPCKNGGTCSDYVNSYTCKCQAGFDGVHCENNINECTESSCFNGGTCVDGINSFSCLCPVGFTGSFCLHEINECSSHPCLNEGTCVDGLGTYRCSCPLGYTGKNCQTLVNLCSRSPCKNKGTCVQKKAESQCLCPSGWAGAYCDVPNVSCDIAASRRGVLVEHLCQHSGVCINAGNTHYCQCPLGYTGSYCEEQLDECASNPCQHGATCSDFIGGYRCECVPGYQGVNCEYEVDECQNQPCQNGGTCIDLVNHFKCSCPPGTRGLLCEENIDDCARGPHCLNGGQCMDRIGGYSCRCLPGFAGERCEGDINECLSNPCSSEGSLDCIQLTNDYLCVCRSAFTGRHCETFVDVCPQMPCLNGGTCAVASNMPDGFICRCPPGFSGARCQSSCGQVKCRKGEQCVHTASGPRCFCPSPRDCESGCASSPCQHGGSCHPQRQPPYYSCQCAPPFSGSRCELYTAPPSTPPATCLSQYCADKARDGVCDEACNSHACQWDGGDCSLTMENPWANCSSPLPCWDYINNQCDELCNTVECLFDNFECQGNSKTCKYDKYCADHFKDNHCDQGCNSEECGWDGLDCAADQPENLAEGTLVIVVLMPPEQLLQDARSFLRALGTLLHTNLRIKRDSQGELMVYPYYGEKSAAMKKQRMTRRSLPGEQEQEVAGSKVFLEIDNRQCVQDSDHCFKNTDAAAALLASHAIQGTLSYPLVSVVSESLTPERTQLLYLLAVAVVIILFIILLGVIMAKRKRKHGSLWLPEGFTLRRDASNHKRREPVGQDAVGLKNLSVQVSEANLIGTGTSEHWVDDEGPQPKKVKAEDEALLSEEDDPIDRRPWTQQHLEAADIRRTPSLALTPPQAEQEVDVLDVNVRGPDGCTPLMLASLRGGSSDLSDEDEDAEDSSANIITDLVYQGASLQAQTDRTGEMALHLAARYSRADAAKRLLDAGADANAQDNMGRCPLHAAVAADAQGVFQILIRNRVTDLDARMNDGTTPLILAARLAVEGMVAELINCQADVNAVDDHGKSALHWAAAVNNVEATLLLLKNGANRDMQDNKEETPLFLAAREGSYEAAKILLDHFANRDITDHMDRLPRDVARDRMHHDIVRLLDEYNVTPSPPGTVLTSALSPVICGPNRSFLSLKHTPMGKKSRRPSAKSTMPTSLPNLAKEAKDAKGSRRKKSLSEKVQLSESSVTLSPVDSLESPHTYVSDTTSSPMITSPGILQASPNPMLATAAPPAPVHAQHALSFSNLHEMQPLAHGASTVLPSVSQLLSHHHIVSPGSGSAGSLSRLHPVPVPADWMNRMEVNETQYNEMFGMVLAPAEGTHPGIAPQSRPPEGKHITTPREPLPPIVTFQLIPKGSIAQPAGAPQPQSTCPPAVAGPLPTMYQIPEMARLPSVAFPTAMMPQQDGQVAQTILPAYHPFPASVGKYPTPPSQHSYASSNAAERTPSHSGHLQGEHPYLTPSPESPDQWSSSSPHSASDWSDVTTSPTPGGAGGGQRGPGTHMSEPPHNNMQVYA

[6] = target: Pro-neuregulin-1, membrane-bound isoform (Homo sapiens) (UniProt Q02297); experiment: NRG1 binders on small-molecule microarrays, primary screen, psychiatric disease protein project, biochemical, small-molecule microarray, fluorescence 635/667 (AID 1075); settings: NRG1 binding, 635 nm fluorescence, higher = more signal;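 also: score combines 667 nm spot fluorescence with signal to noise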
Chain of Pro-neuregulin-1, membrane-bound isoform (Homo sapiens) (Q02297 whole entry, looked up, the tested form may be a part, canonical isoform): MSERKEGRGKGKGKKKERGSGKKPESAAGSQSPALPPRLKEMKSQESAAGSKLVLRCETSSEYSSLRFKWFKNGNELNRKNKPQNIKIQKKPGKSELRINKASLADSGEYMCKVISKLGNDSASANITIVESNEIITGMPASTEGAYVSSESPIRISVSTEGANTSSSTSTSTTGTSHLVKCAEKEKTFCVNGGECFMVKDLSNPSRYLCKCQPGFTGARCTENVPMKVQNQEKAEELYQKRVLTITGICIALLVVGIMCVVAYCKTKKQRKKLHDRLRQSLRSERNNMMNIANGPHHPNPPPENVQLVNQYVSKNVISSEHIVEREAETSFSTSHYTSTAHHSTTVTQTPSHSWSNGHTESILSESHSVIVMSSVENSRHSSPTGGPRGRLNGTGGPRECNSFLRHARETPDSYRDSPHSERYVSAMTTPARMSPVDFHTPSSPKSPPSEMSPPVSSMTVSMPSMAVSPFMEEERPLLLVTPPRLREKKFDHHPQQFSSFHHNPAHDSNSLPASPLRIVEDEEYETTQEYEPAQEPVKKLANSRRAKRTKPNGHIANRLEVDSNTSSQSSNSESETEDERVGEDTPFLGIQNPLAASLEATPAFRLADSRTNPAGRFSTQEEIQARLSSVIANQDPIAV

[7] = tested on: Neuregulin-1 EGF-like domain; experiment: binders of neuregulin-1 EGF-like domain, primary screen, biochemical, small-molecule microarray, 635 nm fluorescence (AID 1081); settings: small-molecule microarray binding, higher = more signal;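 also: binding of the protein to compounds printed on small-molecule microarray slides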
[8] = FRG1 promoter luciferase signal modulators, primary screen, FRG1 inhibition for FSHD, cell-based, C2C12 myotubes, firefly/Renilla luciferase, luminescence (AID 1084); settings: higher = more signal, called active from +8 up or from −8 down
[9] = binders of probe aFST on microarray, primary screen, stem cell growth factor project, biochemical, small-molecule microarray, fluorescence 635/667 (AID 1086); settings: higher = more signal;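 also: score merges 667 nm fluorescence with signal-to-noise of each printed compound spot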
[10] = binders of probe aHhip on microarray, primary screen, stem cell growth factor project, biochemical, small-molecule microarray, fluorescence 635/667 (AID 1087); settings: higher = more signal;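 also: score merges spot fluorescence at 667nm with spot signal to noise ratio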

| SMILES | composite z-score [1] | composite z-score [2] | composite z-score [3] | composite z-score [4] | composite z-score [5] | composite z-score [6] | composite z-score [7] | z-score [8] | composite z-score [9] | composite z-score [10] |
| --- | --- | --- | --- | --- | --- | --- | --- | --- | --- | --- |
| CC(C)OC(=O)C=C1C[C@@H](c2ccccn2)O[C@@H](c2ccccn2)O1 | -0.431 | -0.121 | -0.158 | 0.0234 | -0.538 | -0.13 | 1.27 | 0.805 (inactive) | -0.171 | -0.112 |
| CC(=O)n1cc(C(O)C2C=CC3C(=O)N(c4ccccc4)C(=O)C3N2Nc2ccc([N+](=O)[O-])cc2)c2ccccc21 (stereo not given) | 0.889 | 1.44 | -0.0605 | -0.0938 | 1.24 | 1.23 | 1.22 | -0.438 (inactive) | 1.02 | 0.0274 |
| CC(C)C[C@@H]1NC(=O)[C@@H]2C[C@H](C(=O)O)[C@H](c3cccc(OCCO)c3)N2C1=O | 0.73 | 0.363 | -0.0403 | -0.276 | -0.475 | 0.402 | 0.643 | 1.29 (inactive) | -0.235 | -0.264 |
| C=C[C@H](C)[C@@H](OC(=O)Nc1ccc(OC)cc1)c1ccc(O)c2ccccc12 | 0.358 | 0.357 | -0.142 | -0.225 | -1.53 | 0.3 | 1.27 | 4.09 (inactive) | -0.344 | -0.37 |
| O[C@@H](Cc1ccccc1)[C@H]1C2C=CCCC=C2CN1Cc1cccc(Cl)c1 (stereo not given in full) | -0.328 | -0.0571 | -0.0075 | 0.617 | 0.944 | 0.898 | 1.19 | -1.45 (inactive) | 0.61 | -0.214 |
| CO[C@H]1O[C@H](CO)[C@@H](OC(=O)Nc2ccccc2)[C@H](OC(=O)Nc2ccccc2)[C@@H]1OC(=O)Nc1ccccc1 | -0.29 | 0.692 | 0.205 | 0.784 | 1.3 | 1.45 | 1.37 | 1.89 (inactive) | 1.05 | -0.546 |
| CC1(C)[C@@H]2CC(C(O)C3C=CC4C(=O)N(Cc5ccccc5)C(=O)C4N3n3cnnc3)=C[C@H]1C2 (stereo not given in full) | -0.0224 | 0.839 | 0.0119 | 0.959 | 1.33 | 1.56 | 1.39 | 0.349 (inactive) | 1.06 | 0.0053 |
| CO[C@H]1O[C@H](CO)[C@@H](OC(=O)Nc2ccc(Oc3ccccc3)cc2)[C@H](OC(=O)Nc2ccc3c(c2)OCO3)[C@H]1OC(=O)Nc1ccc2c(c1)OCO2 | 0.522 | 1.24 | 0.178 | 1.21 | 1.5 | 1.69 | 1.15 | 5.22 (inactive) | 0.968 | 0.241 |
| COc1cc2c(cc1O)C(c1cccs1)N(C)CC2 (stereo not given) | -0.101 | -0.493 | -0.201 | -0.143 | -0.521 | -0.714 | -0.31 | 0.52 (inactive) | -0.166 | -0.0994 |
| C=C[C@@H](COC(=O)OC(C)(C)C)N(Cc1ccc(OC)cc1)S(=O)(=O)c1ccc(Br)cc1 | -0.492 | 0.544 | -0.0598 | 0.0626 | 0.779 | 0.142 | 0.8 | -2.35 (inactive) | 0.481 | 0.0505 |
| O=C1C[C@@](C(=O)NCCN2CCOCC2)(c2ccc([N+](=O)[O-])cc2)[C@@H](c2ccc(CO)cc2)N1CC12CC3CC(CC(C3)C1)C2 | -0.243 | 0.667 | -0.0692 | 0.573 | 1.51 | 1.58 | 1.39 | -2.76 (inactive) | 0.669 | 0.155 |
| C=C(CC1([C@@H](NP(=O)(c2ccccc2)c2ccccc2)[C@H]2C[C@@H]2CCCC)CC1)c1ccccc1 | 0.591 | -0.417 | -0.218 | 0.194 | 1.42 | 0.896 | 0.843 | 2.47 (inactive) | 1.07 | 0.419 |
| COC(=O)[C@@]1(CCC(=O)OC(C)(C)C)N=C(c2ccc(OCCCO)cc2)O[C@H]1c1ccccc1N=[N+]=[N-] | 0.165 | -0.15 | -0.0354 | -0.312 | -0.0015 | 1.26 | 1.06 | 3.09 (inactive) | -0.161 | 0.119 |
| C=CC[C@@]1(C(=O)NCCN2CCOCC2)N=C(c2ccc(OCCCO)cc2)O[C@@H]1c1ccccc1N=[N+]=[N-] | 1.4 | -0.355 | -0.119 | 0.686 | 0.322 | 1.37 | 1.03 | 2.98 (inactive) | 0.803 | -0.0645 |
| COCCOC(=O)N1C(=O)[C@@]2(c3cc(C#Cc4ccc(OC)cc4)ccc31)[C@H](c1ccccc1OCCO)N1[C@H](c3ccccc3)[C@H](c3ccccc3)OC(=O)[C@H]1[C@@H]2C(=O)NC[C@H](O)c1ccccc1 | -0.532 | 0.579 | -0.0744 | 0.514 | 1.09 | 1.12 | 1.3 | 0.19 (inactive) | 0.499 | -0.0346 |
| C=CCC(OC(C)=O)[C@@H]1[C@@H](N(Cc2ccc(-c3ccccc3)cc2)C(=O)Cc2ccc(OC)cc2)c2cc(OCCCO)ccc2N1C(=O)Cc1ccc2ccccc2c1 (stereo not given in full) | -0.214 | 0.735 | -0.0891 | 0.0163 | -0.299 | -0.32 | -0.504 | -0.952 (inactive) | 0.0346 | -0.144 |
| C=C(/C(=C/C[C@H](OC(C)=O)c1ccc(CO)o1)c1cc(C(=O)OC)ccc1OC)C(C)C | -0.0849 | -0.442 | -0.0637 | 0.597 | 0.102 | -0.306 | 0.53 | -0.601 (inactive) | 0.031 | 0.119 |

| SMILES | composite z-score [1] | composite z-score [2] | composite z-score [3] | composite z-score [4] | composite z-score [5] | composite z-score [6] | composite z-score [7] | z-score [8] | composite z-score [9] | composite z-score [10] |
| --- | --- | --- | --- | --- | --- | --- | --- | --- | --- | --- |
| [N-]=[N+]=Nc1ccccc1[C@@H]1OC(c2ccc(OCCCO)cc2)=N[C@]1(CCS(=O)(=O)c1ccccc1)C(N)=O | 0.109 | -0.0445 | 0.29 | 0.829 | 1.58 | 1.63 | 1.23 | 1.14 (inactive) | 2.08 | -0.213 |
| COc1ccc(CCNC(=O)[C@@]2(Sc3ccc(C)cc3)CC(=O)N(C(C)C)[C@@H]2c2ccc(CO)cc2I)cc1 | -0.0354 | -0.566 | 0.0376 | -0.341 | -0.83 | -0.387 | 0.31 | -0.132 (inactive) | 0.238 | -0.511 |
| COCCOC(=O)N1C(=O)[C@@]2(c3cc(C#CCCO)ccc31)[C@H](C(N)=O)[C@H]1C(=O)O[C@H](c3ccccc3)[C@H](c3ccccc3)N1[C@@H]2c1ccc(O)cc1 | -0.025 | -0.283 | -0.0145 | 0.413 | -0.242 | 0.298 | 0.171 | 0.663 (inactive) | -0.0464 | -0.202 |
| CC(C)C(O)C1C=CC2C(=O)N(c3ccccc3)C(=O)C2N1Nc1ccc([N+](=O)[O-])cc1 (stereo not given) | 0.549 | -0.0664 | 0.0485 | 0.569 | 0.951 | 1.34 | 0.8 | 1.07 (inactive) | 0.886 | -0.214 |
| C=CCOC(=O)[C@@H]1[C@H]2C(=O)O[C@H](c3ccccc3)[C@H](c3ccccc3)N2[C@H](c2ccc(OCCOC(=O)[C@H]3C[C@H]4C(=O)N5CCC[C@H]5C(=O)N4[C@H]3c3ccc(O)cc3)cc2)[C@@]12C(=O)Nc1ccc(I)cc12 | -0.493 | 0.942 | -0.0958 | 0.59 | 0.929 | 0.782 | 1.24 | -0.627 (inactive) | -0.0364 | -0.34 |
| CN(C)CCCCCCNC(=O)[C@H]1C[C@H]2C(=O)N3CCC[C@H]3C(=O)N2[C@H]1c1ccc(O)cc1 | -0.0698 | 1.93 | 0.0082 | 1.16 | 0.863 | 0.854 | 1.49 | 3.92 (inactive) | 0.2 | 0.151 |
| COC(=O)[C@@]1(Cc2ccc(OC)cc2)[C@@H]2C(=CC(=O)[C@H]2CC(=O)C(=O)N2CCCC2)CN1C(=O)c1ccccc1 | 0.156 | -0.601 | -0.0124 | 0.224 | 1.6 | 1.02 | 1.25 | 2.91 (inactive) | 1.1 | 1.41 |
| [N-]=[N+]=NCc1ccccc1[C@@H]1OC(c2ccc(OCCCO)cc2)=N[C@]1(Cc1ccccc1)C(N)=O | 0.0286 | -0.187 | 0.0062 | 0.98 | 1.6 | 1.99 | 1.29 | 2.02 (inactive) | 1.35 | -0.249 |
| O=C1O[C@H](c2ccccc2)[C@H](c2ccccc2)N2[C@H]1[C@@H](C(=O)N1CCCCCCC1)[C@]1(C(=O)Nc3ccc(C#CCCO)cc31)[C@H]2c1ccccc1OCCO | 3.95 | 2.92 | 1.08 | 1.62 | 1.72 | 2.85 | 1.37 | -0.851 (inactive) | 3.77 | 4.26 |
| COc1ccc(/C=C/C=O)cc1 | -0.0583 | 0.144 | -0.0982 | 0.19 | 0.173 | -0.802 | -0.562 | 0.599 (inactive) | 0.0803 | 0.0975 |
| O=C(OCc1ccccc1)C1=CCC2c3[nH]c4ccccc4c3C(=O)C1N2S(=O)(=O)c1ccccc1[N+](=O)[O-] (stereo not given) | -0.154 | -0.0749 | 0.105 | 0.982 | 1.7 | 1.65 | 1.19 | -4.32 (inactive) | 0.627 | 0.0759 |
| CC(C)NC(=O)[C@@]1(c2ccc([N+](=O)[O-])cc2)CC(=O)N(C2CCCCC2)[C@@H]1c1ccc(CO)cc1I | 1.12 | 0.586 | -0.0548 | -0.0891 | -0.0016 | 0.662 | 1.12 | 0.286 (inactive) | 0.178 | 0.426 |
| COC(=O)C(CC#Cc1ccc2c(c1)[C@]1(C(=O)N2)[C@H](C(=O)Nc2nc3ccccc3s2)[C@H]2C(=O)O[C@H](c3ccccc3)[C@H](c3ccccc3)N2[C@@H]1c1ccccc1OCCO)C(=O)OC | 0.0102 | 0.628 | 0.0941 | 1.12 | 1.26 | 1.07 | 1.31 | 1.43 (inactive) | 0.709 | -0.0296 |
| CCOC(=O)C1=CC[C@@H](c2ccccc2)N(S(=O)(=O)c2ccc(C)cc2)[C@H]1c1ccccc1C | 0.158 | -0.0515 | -0.0895 | 0.49 | 1.47 | 0.393 | 0.714 | -3.47 (inactive) | 0.789 | 0.115 |
| O=C1c2ccccc2[C@](Cc2ccccc2I)(C(=O)NCC(F)(F)F)[C@H](c2ccc(CO)cc2)N1Cc1ccccc1Cl | -0.266 | 0.0347 | 0.0069 | 0.106 | 0.95 | 1.74 | 1.28 | -1.05 (inactive) | 0.748 | 0.0373 |
| COc1ccc([Si](C)(C)[C@@H]2[C@@H](CC(=O)N3CCC[C@H]3CO)O[C@]3(C(=O)N(c4ccccc4)c4ccccc43)[C@H]2C)cc1 | -0.527 | 0.411 | -0.122 | 0.713 | 0.907 | 0.0499 | 1.11 | -1.24 (inactive) | 0.552 | 0.21 |
